# MLLE-PAM2 inh: inhibitors of microRNA-mediated deadenylation, human PABP1 MLLE binding | GST-MLLE / FITC-PAM2 fluorescence polarization | inhibition, % at 20 µM | 0.36% of 360,000 active; in the data active = inhibition above about 35%, passing the limit was not always enough
# PHOSPHO1 block: blocks human PHOSPHO1 phosphatase activity. recombinant PHOSPHO1, absorbance phosphatase assay. inhibition, % at 13.3 µM. 1.1% of 290,000 active. AID 1565; in the data active = inhibition above about 60%
# Target sequence (Q8TCT1 whole entry, looked up): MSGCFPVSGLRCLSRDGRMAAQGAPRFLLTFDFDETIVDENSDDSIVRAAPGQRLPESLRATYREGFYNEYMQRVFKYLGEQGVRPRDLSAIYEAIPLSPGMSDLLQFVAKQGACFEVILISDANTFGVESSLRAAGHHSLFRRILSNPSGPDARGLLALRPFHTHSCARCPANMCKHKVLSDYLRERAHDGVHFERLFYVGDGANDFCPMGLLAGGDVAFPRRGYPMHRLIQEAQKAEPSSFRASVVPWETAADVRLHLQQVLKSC
# eIF4H FP inh: inhibitors of RNA binding by human eIF4H; Q15056; eIF4H fluorescence polarization binding assay; inhibition, % at 35 µM; 0.94% of 290,000 active;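 note: calls also rest on retests at 20 µM and on dose response follow-up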
# AI-2 QS mod: Vibrio harveyi AI-2 quorum sensing modulation | activity change, % at 7.5 µM | Vibrio harveyi JMH597 AI-2 luminescence/OD600 ratio, 9 h; hits give low values; strain lacks LuxN and CqsS sensors; 0 = neutral-control median | AID 2094 | 0.4% of 300,000 active; in the data active = activity change below about -75%, passing the limit was not always enough; inconclusive = no clear call, values can overlap the other calls;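 note: luminescence divided by OD600 gain over 9 h not by final OD600 alone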
# PABP FP inh: blocks human PABP binding to poly(A) RNA; P11940; fluorescence polarization; calls only at 35 µM; 1% of 290,000 active;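 note: calls also rest on retests at 20 µM and on dose response follow-up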
# ABCB6 inh MLPCN: human ABCB6 transporter inhibition. K562-ABCB6 porphyrin accumulation, flow cytometry, 1 h; hits give low values. AID 602162. fluorescence ratio to DMSO, % at 10 µM. 0.19% of 360,000 active;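 active = fluorescence ratio to DMSO below 75%, the collection mean minus 3 SD; inconclusive = too few cells collected in the well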;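 note: signal is porphyrin accumulated inside mitochondria; lower ratio means ABCB6 inhibition with less porphyrin fluorescence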
# A number is an active result; - = inactive; ? = inconclusive; . = no result shown; + = active, no number. Rows were chosen to be rich in hits. Some 2.6% of all compounds tested hit in one or more screens of this group. Unless noted, the rule behind the calls is not given here.
SMILES,MLLE-PAM2 inh,PHOSPHO1 block,eIF4H FP inh,AI-2 QS mod,PABP FP inh,ABCB6 inh MLPCN
OC(CN1CCNCC1)Cn1ccc2ccccc21 (centres undefined),.,-,-,-,-,.
O=Cc1cccc(OC(=O)/C=C/c2ccco2)c1,-,-,89.4,-,+,-
Cc1cc(C)nc(NC(=O)CSc2nc3ccccc3o2)n1,-,69,-,-,-,-
COC(=O)[C@]12CCCCC=C1N(Cc1ccccc1)C(=O)[C@H](CC(=O)NCC13CC4CC(CC(C4)C1)C3)C2,.,.,.,.,.,-
COc1ccc(C2NN=C(c3ccc(C)cc3)S2)cc1 (centres undefined),-,-,-,-,-,-
CCOC(=O)C1=CCN(S(=O)(=O)c2ccccc2C)C1c1ccc(Cl)cc1 (centres undefined),-,.,.,.,.,-
CCOC(=O)c1ccc2c(c1)nc(SCC(=O)N1CCCCC1)n2CC,-,-,-,-,-,-
O=C(CC(SCCO)c1ccc2c(c1)OCO2)c1cccs1 (centres undefined),43,83,-,-,-,-
Cc1ccsc1C(=O)N1CCC1(C)C(=O)NCc1cccnc1 (centres undefined),-,.,.,.,.,-
Cc1cc(F)ccc1-c1cc(C(=O)NC(C)C)[nH]n1,-,.,.,.,.,-
CCOC(=O)C1CCN(C(=O)CCc2ccc(S(=O)(=O)NCC(C)C)cc2)CC1,-,60,-,-,-,-
Cc1ccc2[nH]c3c(=O)n(CC(=O)NCc4ccco4)ncc3c2c1,-,-,58.7,-,-,-
CC(=O)Nc1cccc(-c2ccnc3c2CC(C)(C(=O)Nc2ccc(C(C)C)cc2)O3)c1 (centres undefined),-,.,.,.,.,-
CCNC(=S)N/N=C/c1cn(Cc2ccc(F)cc2)c2ccccc12,-,-,82,-,+,-
COc1cc(C(=O)N2CCCC(c3cc(C(=O)NCc4ccccc4)no3)C2)cc(OC)c1C (centres undefined),-,.,.,.,.,-
CC(=O)Oc1ccccc1Cn1c(C)c(C(=O)NCc2ccc(Cl)c(Cl)c2)sc1=O,-,.,.,.,.,-
O=C(Nc1cccnc1)NC1CCCCC1,-,68,-,-,-,-
O=C(N/N=C/C=C\c1ccco1)c1cccnc1,-,-,62,-,+,-
CS/C(=N\S(=O)(=O)c1cccs1)NC(=O)CSc1nc2ccccc2s1,-,99.6,-,-,-,-
Cc1ccc(C(=O)Nc2ccc(N3CCOCC3)nc2)cc1,-,-,-,-,-,-
Cc1ccc(NN2C(=O)C=C(c3ccccc3)C2=O)cc1,-,61,-,-,-,-
CC(OC(=O)c1ccc(NC(=O)CC#N)cc1)C(=O)Nc1ccc(Oc2ccccc2)cc1 (centres undefined),-,-,54,-,-,-
CC(=O)Nc1ccc(C(=O)CSc2nc3ccccc3n2CC(=O)N2CCCC2)cc1,-,71.3,-,-,-,-
COc1cc(CN2C[C@@H](CO)O[C@@H](n3cnc4c(NCc5ccc(F)cc5)ncnc43)C2)cc(OC)c1OC,-,.,.,.,.,-
O=[N+]([O-])c1ccc(SCc2ccco2)cc1N1CCOCC1,-,-,-,-,-,-
SMILES,MLLE-PAM2 inh,PHOSPHO1 block,eIF4H FP inh,AI-2 QS mod,PABP FP inh,ABCB6 inh MLPCN
CCc1cc(=O)oc2cc(C)cc(OCC(=O)NCc3cccnc3)c12,-,-,79,-,-,-
COc1cccc(C(C)(O)c2nc(-c3cnc4ccccc4c3)cs2)c1 (centres undefined),-,.,.,.,.,-
O=C(NCc1ccccc1Cl)c1cc2ccccc2oc1=O,-,-,-,-,-,-
CC(=O)c1cccc(OCc2cc(C(=O)N3CCC(N4CCCCC4)CC3)no2)c1,-,64,.,-,.,-
CCOC(=O)CC(=O)CSc1nc(N)c(C#N)c(-c2ccc(F)cc2)c1C#N,-,-,62,-,+,-
O=C(CSc1nnc([C@@H]2CCCN2)o1)c1ccc(Cl)cc1,-,74,-,-,-,-
CC1=CN2C(c3cccc([N+](=O)[O-])c3)=NON(c3ccc(C)cn3)C2C=C1 (centres undefined),-,.,.,.,.,-
CCn1c(SCC(=O)c2ccc(O)c(O)c2)nnc1-c1ccc(C)cc1,-,81,-,-,-,-
COCCN1CCC(CNCc2c(C(=O)N3CCCCC3)nc3c(C)cccn23)C1 (centres undefined),-,-,62,-,+,-
CCCNC(=O)c1cc2c(c(-c3cccc(-c4cc5ccccc5o4)c3)n1)[C@H](CCO)N(C(=O)NC(C)C)C2,.,.,.,.,.,-
Cc1cc2cc(CNC(=O)Cc3ccc([N+](=O)[O-])cc3)ccc2[nH]1,-,-,-,-,-,-
COCCn1c(SCCN2CCOCC2)nc2c1c(=O)[nH]c(=O)n2C,-,63,-,-,-,-
CCCCCCCCSC1=CC(=O)C(OC)=C(OC)C1=O,-,.,.,.,.,-
Cn1c(CC(=O)Nc2ccc(Cl)c(Cl)c2)nnc1SCC(=O)N1CCN(c2ccccc2)CC1,-,-,-,-,-,-
Cc1nc2c(=O)[nH]c(=S)[nH]c2[nH]c1=O,-,.,.,.,.,-
CC(CS(=O)(=O)c1cccc2cccnc12)N1CCCCC1 (centres undefined),-,-,53,-,+,-
COc1ccccc1-c1csc(C(C)(NC(C)=O)c2ccccc2)n1 (centres undefined),-,.,.,.,.,-
Cc1no[n+]([O-])c1COc1ccc(/C=C2\NC(=S)NC2=O)cc1,.,-,56,-,+,-
CCCC(=O)Nc1nc(C)c(-c2csc(Nc3ccccc3C)n2)s1,-,-,-,-,-,-
O=C(Nc1ncnc2c1ncn2[C@@H]1O[C@H](/C=C/C(=O)N2CCN(c3ccc(F)cc3)CC2)[C@@H](O)[C@H]1O)c1ccccc1,-,.,.,.,.,-
C=CCn1c(-c2ccoc2C)n[nH]c1=S,-,81,-,-,-,-
c1ccc2c(c1)OCC(c1nn3c(Cn4nnc5ccccc54)nnc3s1)O2 (centres undefined),-,62,-,-,-,-
COc1ccc(N2C(c3ccsc3)=Cc3cc4c(cc3C2c2c[nH]c3ccccc23)OCO4)cc1 (centres undefined),.,.,.,.,.,-
CN(CCc1ccccn1)C(=O)CCC1CCCN(C(=O)c2cscn2)C1 (centres undefined),-,-,-,-,-,-
CCN(CC)Cc1c(O)ccc2c1O/C(=C\C=C\c1ccccc1)C2=O,-,-,?,-,?,-
SMILES,MLLE-PAM2 inh,PHOSPHO1 block,eIF4H FP inh,AI-2 QS mod,PABP FP inh,ABCB6 inh MLPCN
Cc1ccc(OCC(=O)NC(=S)Nc2cccc(NC(=O)c3ccc(Cl)cc3Cl)c2)cc1,-,-,-,-,-,-
COc1ccc(NCC(=O)Nc2ccc(C#N)cc2)cc1Cl,-,-,-,-,-,-
COc1cccc(C(C)(O)c2nc(-c3ccc(S(C)(=O)=O)cc3)cs2)c1 (centres undefined),-,.,.,.,.,-
COc1cc(/C=C2\CCCc3c2nc2ccccc2c3C(=O)O)cc(Br)c1O,-,-,-,-,-,-
O=C(/C=C/c1ccco1)NC(=S)Nc1cccc(C(=O)O)c1,-,-,86,-,+,-
CCN(CC)Cc1ccc(NC(=O)c2sc3cc(Cl)ccc3c2Cl)cc1,-,60,-,-,-,-

# Screening data (PubChem BioAssay)
